Assay results: PubChem BioAssay (Tox21)
Results filed as inconclusive are left out. The source made the active and inactive calls. Unless noted, calls come from the whole dose curve; as a rule, active = well fitted curve in the direction sought with a large enough effect in the repeat runs; inconclusive = weak or mixed curves; inactive = no such curve, though single readings can be large; an effect the other way counts as inactive or inconclusive.

What was measured:
[1] = qHTS assay to identify aromatase inhibitors - cell viability counter screen (AID 743084);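 note: cells stimulated with testosterone during compound exposure; nearly all actives have a fitted effect of over 55% in size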
[2] = target: Aryl hydrocarbon receptor (Homo sapiens) (UniProt P35869); assay: qHTS assay to identify small molecule that activate the aryl hydrocarbon receptor (AhR) signaling pathway (AID 743085);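 note: HG2L7.5c1 human HepG2 liver cells with stably integrated DRE-driven firefly reporter; series mostly up to about 70 µM; nearly all actives have a fitted effect of over 15% in size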
Sequence of Aryl hydrocarbon receptor (Homo sapiens) (P35869 whole entry, looked up): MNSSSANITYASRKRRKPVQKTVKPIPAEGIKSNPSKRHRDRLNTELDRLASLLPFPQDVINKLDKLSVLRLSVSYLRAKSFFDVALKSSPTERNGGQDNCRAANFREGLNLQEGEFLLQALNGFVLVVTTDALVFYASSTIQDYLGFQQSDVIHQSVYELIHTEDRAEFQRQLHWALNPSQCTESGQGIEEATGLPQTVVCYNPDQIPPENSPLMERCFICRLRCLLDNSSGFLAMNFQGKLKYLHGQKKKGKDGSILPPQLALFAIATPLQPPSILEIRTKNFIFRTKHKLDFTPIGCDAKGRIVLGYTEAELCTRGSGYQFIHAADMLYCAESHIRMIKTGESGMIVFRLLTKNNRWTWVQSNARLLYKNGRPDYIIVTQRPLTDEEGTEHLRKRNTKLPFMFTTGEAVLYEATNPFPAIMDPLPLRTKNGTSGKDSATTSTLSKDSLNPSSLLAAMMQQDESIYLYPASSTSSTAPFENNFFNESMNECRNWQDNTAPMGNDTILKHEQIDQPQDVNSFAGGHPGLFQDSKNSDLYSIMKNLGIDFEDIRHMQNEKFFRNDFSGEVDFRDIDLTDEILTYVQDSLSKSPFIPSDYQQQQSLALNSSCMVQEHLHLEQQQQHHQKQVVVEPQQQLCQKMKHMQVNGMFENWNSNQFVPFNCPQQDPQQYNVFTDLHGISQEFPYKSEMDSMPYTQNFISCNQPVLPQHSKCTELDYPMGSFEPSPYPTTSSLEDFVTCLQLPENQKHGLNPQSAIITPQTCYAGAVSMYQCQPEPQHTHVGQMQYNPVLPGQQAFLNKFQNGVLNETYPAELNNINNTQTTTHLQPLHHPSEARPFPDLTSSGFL
Summary of the method: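 HepG2 cells stably carrying a 20-DRE firefly luciferase reporter (HG2L7.5c1) treated with compound for 24 hr at 37C. Luciferase read by ONE-Glo luminescence, with CellTiter-Fluor viability read first.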

[3] = qHTS assay to identify small molecule that activate the aryl hydrocarbon receptor (AhR) signaling pathway - cell viability counter screen (AID 743086);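 note: HepG2 liver cells carrying the AhR DRE luciferase reporter; series mostly up to about 70 µM; nearly all actives have a fitted effect of over 45% in size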
Summary of the method: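 HepG2-AhR-luc (HG2L7.5c1) cells, 4000/well, treated 24 h at 37 C with compound; viability measured as CellTiter-Fluor fluorescence after 30 min in the same wells as the luciferase read.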

[4] = target: Peroxisome proliferator-activated receptor gamma (Homo sapiens) (UniProt P37231); assay: qHTS assay to identify small molecule agonists of the peroxisome proliferator-activated receptor gamma (PPARg) signaling pathway (AID 743094; active = well fitted activation curve with a large enough effect in the signal ratio in the repeat runs, not every such curve was filed as active; the % refers to the signal ratio)
Sequence of Peroxisome proliferator-activated receptor gamma (Homo sapiens) (P37231 whole entry, looked up): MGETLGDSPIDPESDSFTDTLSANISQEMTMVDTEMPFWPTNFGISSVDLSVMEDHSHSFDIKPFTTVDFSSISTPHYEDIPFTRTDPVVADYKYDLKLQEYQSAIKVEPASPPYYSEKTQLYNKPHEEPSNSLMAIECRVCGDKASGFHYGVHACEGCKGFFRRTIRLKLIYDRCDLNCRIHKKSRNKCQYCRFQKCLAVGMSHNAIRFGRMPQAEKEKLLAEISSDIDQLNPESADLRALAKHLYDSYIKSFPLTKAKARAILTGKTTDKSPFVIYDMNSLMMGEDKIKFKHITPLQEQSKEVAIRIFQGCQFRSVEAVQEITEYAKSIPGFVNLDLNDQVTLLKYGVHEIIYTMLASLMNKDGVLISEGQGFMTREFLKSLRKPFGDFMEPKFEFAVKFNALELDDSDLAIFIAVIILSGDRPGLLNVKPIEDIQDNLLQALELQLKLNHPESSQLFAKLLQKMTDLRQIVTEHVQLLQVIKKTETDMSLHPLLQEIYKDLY
Summary of the method: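 Agonism was assessed in a beta-lactamase reporter system, HEK293H cells with a stably integrated UAS-bla construct under PPARg control; the 17 h treatment at 37C preceded a 1 h room-temperature FRET substrate read.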

[5] = target: Peroxisome proliferator-activated receptor gamma (Homo sapiens) (UniProt P37231); assay: qHTS assay to identify small molecule antagonists of the peroxisome proliferator-activated receptor gamma (PPARg) signaling pathway (AID 743191; calls by dose curve; note: series mostly up to about 63 µM; nearly all actives have a fitted effect of over 30% in size)
Summary of the method: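 GeneBLAzer PPARg UAS-bla HEK293H cells, 5 h post-plating, exposed to compounds 17 h at 37C. LiveBLAzer B/G FRET substrate added for 1 h at room temperature; beta-lactamase reporter read by fluorescence intensity.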

[6] = qHTS assay to identify small molecule antagonists of the peroxisome proliferator-activated receptor gamma (PPARg) signaling pathway - cell viability counter screen (AID 743194); note: nearly all actives have a fitted effect of over 55% in size
Summary of the method: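 Cytotoxicity counter screen in PPARg-bla HEK293H cells, same wells as reporter assay. Compounds plus 50 nM rosiglitazone (final) for 17 h at 37 C, then viability read by CellTiter-Glo luminescence.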

[7] = qHTS assay for small molecule agonists of the antioxidant response element (ARE) signaling pathway - cell viability counter screen (AID 743203; calls by dose curve; note: nearly all actives have a fitted effect of over 55% in size)
Summary of the method: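 ATP content via CellTiter-Glo luminescence served as the viability measure. Cells: ARE-bla HepG2, 2,000 per well. Exposure: 16 hrs, 37C/5% CO2.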

[8] = qHTS assay for small molecule activators of the heat shock response signaling pathway - cell viability counter screen (AID 743209); note: nearly all actives have a fitted effect of over 50% in size
Summary of the method: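 Compounds dissolved in DMSO were added to overnight-plated HSE-bla HeLa cells and left 5 h at 37 C. Cell viability was quantified by luminescence using CellTiter-Glo.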

[9] = qHTS assay for small molecule activators of the heat shock response signaling pathway (AID 743210; active = well fitted activation curve with a large enough effect in the signal ratio in the repeat runs, with a control signal flat, not every such curve was filed as active; the % refers to the signal ratio;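 note: HeLa cells with beta-lactamase reporter driven by heat shock elements; series mostly up to about 63 µM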)
Summary of the method: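 Following overnight attachment, HSE-bla HeLa cells received test compounds for 5 h at 37 C; beta-lactamase activity was then detected via FRET substrate fluorescence.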

[10] = qHTS assay to identify small molecule agonists of the peroxisome proliferator-activated receptor delta (PPARd) signaling pathway - cell viability counter screen (AID 743211); note: nearly all actives have a fitted effect of over 55% in size
Summary of the method: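 PPARd-bla HEK293H cells (3000/well) were pre-incubated 5 h at 37 C, then exposed to compound for 17 h at 37 C. After 2 h with LiveBLAzer substrate, CellTiter-Glo was added to the same wells; luminescence read after 30 min at room temperature.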

[11] = target: Peroxisome proliferator-activated receptor delta (Homo sapiens) (UniProt Q03181); assay: qHTS assay to identify small molecule agonists of the peroxisome proliferator-activated receptor delta (PPARd) signaling pathway (AID 743212; calls by dose curve)
Sequence of Peroxisome proliferator-activated receptor delta (Homo sapiens) (Q03181 whole entry, looked up): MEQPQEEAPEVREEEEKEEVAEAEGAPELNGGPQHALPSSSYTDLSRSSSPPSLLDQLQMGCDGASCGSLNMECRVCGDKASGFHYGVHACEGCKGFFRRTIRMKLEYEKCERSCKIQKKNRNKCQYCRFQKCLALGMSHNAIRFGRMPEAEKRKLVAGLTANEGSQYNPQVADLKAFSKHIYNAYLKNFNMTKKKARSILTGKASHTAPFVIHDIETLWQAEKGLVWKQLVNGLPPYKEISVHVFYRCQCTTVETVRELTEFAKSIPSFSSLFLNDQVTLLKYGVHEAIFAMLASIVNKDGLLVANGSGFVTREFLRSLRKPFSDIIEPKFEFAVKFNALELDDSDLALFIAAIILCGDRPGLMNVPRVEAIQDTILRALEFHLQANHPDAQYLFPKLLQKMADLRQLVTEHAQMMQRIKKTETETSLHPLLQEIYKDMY
Summary of the method: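 Tox21 library screened in GeneBLAzer PPARd UAS-bla HEK293H cells. After compound treatment at 37 C, a FRET-based beta-lactamase substrate was applied for 2 h and fluorescence recorded.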

[12] = qHTS assay to identify small molecule antagonists of the peroxisome proliferator-activated receptor delta (PPARd) signaling pathway - cell viability counter screen (AID 743213); note: nearly all actives have a fitted effect of over 50% in size
Summary of the method: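 In this counter screen, HEK293H cells carrying a UAS-beta-lactamase reporter are co-treated with test compounds and 300 nM L165041 (final) for 17 h at 37 C; cell viability is quantified by CellTiter-Glo luminescence.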

[13] = target: Peroxisome proliferator-activated receptor delta (Homo sapiens) (UniProt Q03181); assay: qHTS assay to identify small molecule antagonists of the peroxisome proliferator-activated receptor delta (PPARd) signaling pathway (AID 743215; active = well fitted inhibition curve with a large enough effect in the signal ratio in the repeat runs, not every such curve was filed as active; the % refers to the signal ratio;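 note: cells stimulated with agonist L165041 at 300 nM final during compound exposure; series mostly up to about 62 µM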)
Summary of the method: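 Here, a reporter line (HEK293H, beta-lactamase under a UAS) measures PPARd signaling. Compounds are tested against agonist L165041 at 300 nM final concentration over 17 h at 37 C, with fluorescence read after substrate.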

[14] = target: Bile acid receptor (Homo sapiens) (UniProt Q96RI1); assay: qHTS assay to identify small molecule antagonists of the farnesoid-X-receptor (FXR) signaling pathway (AID 743217; active = well fitted inhibition curve with a large enough effect in the signal ratio in the repeat runs, not every such curve was filed as active; the % refers to the signal ratio)
Sequence of Bile acid receptor (Homo sapiens) (Q96RI1 whole entry, looked up): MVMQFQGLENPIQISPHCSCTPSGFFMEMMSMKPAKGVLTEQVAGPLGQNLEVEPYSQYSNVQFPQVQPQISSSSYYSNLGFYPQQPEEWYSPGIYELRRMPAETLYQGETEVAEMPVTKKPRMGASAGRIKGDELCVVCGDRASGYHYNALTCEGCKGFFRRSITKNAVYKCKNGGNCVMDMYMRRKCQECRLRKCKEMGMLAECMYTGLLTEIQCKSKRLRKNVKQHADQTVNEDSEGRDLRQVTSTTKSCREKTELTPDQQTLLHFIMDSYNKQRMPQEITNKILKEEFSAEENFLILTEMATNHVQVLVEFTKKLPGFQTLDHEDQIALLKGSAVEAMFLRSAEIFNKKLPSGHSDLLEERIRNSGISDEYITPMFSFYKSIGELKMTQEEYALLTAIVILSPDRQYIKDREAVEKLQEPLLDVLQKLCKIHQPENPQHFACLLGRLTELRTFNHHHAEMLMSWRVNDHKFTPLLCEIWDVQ
Summary of the method: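 Test compounds are pin-transferred onto FXR-bla HEK 293T cells, then chenodeoxycholic acid is added at 50 uM final. After 16 h at 37 °C, LiveBLAzer B/G substrate is applied for 2 h at room temperature and fluorescence read.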

[15] = qHTS assay to identify small molecule agonists of the farnesoid-X-receptor (FXR) signaling pathway - cell viability counter screen (AID 743218); note: nearly all actives have a fitted effect of over 45% in size
Summary of the method: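 Quantitative HTS counter screen measuring ATP-based viability via CellTiter-Glo luminescence in HEK 293T cells carrying a UAS-driven beta-lactamase reporter, after 16 h compound exposure at 37 C.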

[16] = target: Bile acid receptor (Homo sapiens) (UniProt Q96RI1); assay: qHTS assay to identify small molecule agonists of the farnesoid-X-receptor (FXR) signaling pathway (AID 743220; active = well fitted activation curve with a large enough effect in the signal ratio in the repeat runs, not every such curve was filed as active; the % refers to the signal ratio)
Summary of the method: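 FXR-UAS-bla HEK 293T cells carrying a UAS-driven beta-lactamase reporter were plated for 5 h at 37C/5% CO2, then exposed to DMSO-dissolved Tox21 10K compounds for 16 h at 37C. A LiveBLAzer B/G FRET substrate was loaded for 2 h at room temperature before fluorescence reading.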

[17] = qHTS assay to identify small molecule antagonists of the farnesoid-X-receptor (FXR) signaling pathway - cell viability counter screen (AID 743221; active = well fitted cell-killing curve with a large enough effect in the repeat runs, not every such curve was filed as active; note: nearly all actives have a fitted effect of over 50% in size)
Summary of the method: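 GeneBLAzer FXR-UAS-bla HEK 293T cells, compound plus chenodeoxycholic acid (50 uM final), 16 h at 37 C. CellTiter-Glo added to the same wells after the beta-lactamase read; luminescence read after 30 min at room temperature as viability.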

[18] = target: Vitamin D3 receptor (Homo sapiens) (UniProt P11473); assay: qHTS assay to identify small molecule agonists of the vitamin D receptor (VDR) signaling pathway (AID 743222; calls by dose curve)
Sequence of Vitamin D3 receptor (Homo sapiens) (P11473 whole entry, looked up): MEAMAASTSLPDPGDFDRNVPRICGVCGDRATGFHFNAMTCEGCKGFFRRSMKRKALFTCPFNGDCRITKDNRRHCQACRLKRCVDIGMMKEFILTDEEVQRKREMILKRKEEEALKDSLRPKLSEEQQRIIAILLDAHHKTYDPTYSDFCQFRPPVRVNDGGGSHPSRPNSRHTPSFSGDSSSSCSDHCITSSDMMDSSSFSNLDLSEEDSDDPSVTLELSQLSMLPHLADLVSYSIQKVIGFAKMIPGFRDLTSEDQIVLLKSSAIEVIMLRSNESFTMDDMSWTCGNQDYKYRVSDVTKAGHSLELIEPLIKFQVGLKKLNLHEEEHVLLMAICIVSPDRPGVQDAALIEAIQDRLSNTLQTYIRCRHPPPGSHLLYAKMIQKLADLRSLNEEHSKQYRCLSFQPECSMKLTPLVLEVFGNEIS
Summary of the method: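 Tox21 cell reporter format: VDR-bla line, 16 h compound exposure in 5% CO2 at 37C, then fluorescence intensity after 2 h with LiveBLAzer B/G FRET substrate.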

[19] = qHTS assay for small molecule agonists of the antioxidant response element (ARE) signaling pathway (AID 743202; active = well fitted activation curve with a large enough effect in the signal ratio in the repeat runs, not every such curve was filed as active; the % refers to the signal ratio)
Summary of the method: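 HepG2 ARE-bla cells; 16 h treatment at 37 C; FRET-based beta-lactamase fluorescence read after 2 h substrate incubation at room temperature.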

[20] = target: Vitamin D3 receptor (Homo sapiens) (UniProt P11473); assay: qHTS assay to identify small molecule antagonists of the vitamin D receptor (VDR) signaling pathway (AID 743223; active = well fitted inhibition curve with a large enough effect in the signal ratio in the repeat runs, not every such curve was filed as active; the % refers to the signal ratio)
Summary of the method: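 VDR-bla cells were treated with compound plus 3 nM final 1alpha,25-dihydroxyvitamin D3 for 16 h at 37C. Beta-lactamase reporter read by B/G FRET substrate fluorescence after 2 h at room temperature. qHTS format.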

Measured: Potency

OC[C@H]1O[C@@H](OCCc2ccc(O)cc2)[C@H](O)[C@@H](O)[C@@H]1O
not listed: [19] | [20]
inactive: all other assays above

CC(CC=O)c1ccccc1 (stereo unspecified)
not listed: [10] | [14] | [15] | [16]
inactive: all other assays above

CCCCCCCCCCCc1ccccc1
not listed: [20]
inactive: all other assays above

CCOC(=O)Cc1cccc2ccccc12
not listed: [9] | [10] | [11] | [13] | [14] | [16]
inactive: all other assays above

CC[N+]1(CC)CCC(=C(c2ccccc2)c2ccccc2)C1C (stereo unspecified)
not listed: [10] | [14] | [16]
inactive: all other assays above

CC1OC(=O)C(C)OC1=O (stereo unspecified)
inactive: all assays above

O=C1c2ccccc2S(=O)(=O)N1CCCCN1CCN(c2ncccn2)CC1
not listed: [10] | [11] | [13] | [14] | [15] | [16] | [18] | [20]
inactive: all other assays above

CCCCC(CC)COC(=O)CCCCCCCCC(=O)OCC(CC)CCCC (stereo unspecified)
inactive: all assays above
